Results filed as inconclusive are left out. A number with no mark means an inactive call. Calls come from the whole dose curve; as a rule, active = well fitted cell-killing curve with a large enough effect; inconclusive = small, poorly fitted or top-dose-only effect, or effect the other way; inactive = flat fitted curve, though single readings scatter. Where a SMILES comes first, the peptide text is derived from it. The star is where a group is joined. PhAc = O=C(Cc1ccccc1)*
% is set by controls: 0 for no effect and ±100 for the full control effect.

This assay relates to CAOV3. Briefly: Primary qHTS to identify gynecologic anti-cancer compounds using libraries of approved drugs and bioactive compounds (AID 1345084). Note: nearly all actives have a fitted effect of over 55% in size. The conditions noted are these: Gynecologic cancer cell panel viability, ATPlite luminescence, 48 h; series mostly up to 57.5 µM; activity change, negative = cytotoxicity: at the top concentration. A digest of the protocol: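 ATP-based viability (ATPlite), 1,000 cells/well, 16 h pre-incubation, 48 h compound at 37 C, 5% CO2, 15 min RT before read.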
Background: In qHTS, concentration-response curves come from the screen itself.
For `COC1CC(O[C@H]2CC[C@@]3(C)C(=CC[C@]4(O)C3[C@H](O)[C@@H](O)[C@]3(C)[C@@H]([C@H](C)O)CC[C@@]34O)C2)OC(C)C1OC1CC(OC)C(OC2CC(OC)C(OC3OC(C)C(OC4OC(CO)C(O)C(O)C4O)C(OC)C3O)C(C)O2)C(C)O1` (some centres undefined), the activity change, negative = cytotoxicity was 14.6% [at 11.6 µM]. Take `C=C1CCC2[C@](C)(CO)CCC[C@@]2(C)[C@@H]1CCC1=CCOC1=O` (some centres undefined): the “activity change, negative = cytotoxicity” value was 16.9% [at 38.5 µM].

As for `C=C1CCC[C@]2(C)CC[C@@](O)(C(=C)C(=O)O)C[C@@H]12`, the “activity change, negative = cytotoxicity” value was 2.31%. In the case of `CC1CC(=O)[C@]2(O)C(C(=O)OCCc3ccc(O)cc3)=CO[C@@H](O[C@@H]3O[C@H](CO)[C@@H](O)[C@H](O)[C@H]3O)[C@H]12` (some centres undefined), the “activity change, negative = cytotoxicity” value is -2.97% [at 25.3 µM].

For the molecule `COC(=O)C1=COC(O[C@@H]2O[C@H](CO)[C@@H](O)[C@H](O)[C@H]2O)[C@@H]2[C@@](C)(O)[C@@H](OC(=O)/C=C/c3ccccc3)C[C@]12O` (some centres undefined), the “activity change, negative = cytotoxicity” value was 4.78% [at 25.3 µM].

For `CCC[C@H](N[C@@H](C)C(=O)N1[C@H](C(=O)O)C[C@@H]2CCCC[C@@H]21)C(=O)O`, the “activity change, negative = cytotoxicity” value is 0.622%. With `CC1OC(OC2C(OC(=O)[C@]34CCC(C)(C)C[C@H]3C3=CCC5[C@@]6(C)CC[C@H](OC7OC(C(=O)O)C(O)C(O)C7O)C(C)(C)C6CC[C@@]5(C)[C@]3(C)CC4O)OC(CO)C2O)C(O)C(O)C1OC1OCC(O)C(O)C1O` (some centres undefined) the figure was 0.294% [at 11.6 µM]; with `CCOC(=O)CNC(=O)[C@@H]1CCCN1C(=O)Cc1ccccc1` (PhAc-Pro-Gly-OEt), -12.9%; with `C/C(=C\CC[C@H](CO)[C@@H]1CC[C@]2(C)C3=C(CC[C@@]12C)[C@@]1(C)CCC(=O)C(C)(C)C1CC3)C(=O)O` (some centres undefined), 8.66% [at 25.3 µM].

For `C=C1CCC2C(C)(C)CCC[C@]2(C)[C@H]1CC/C(C)=C/C(=O)O` (some centres undefined), the “activity change, negative = cytotoxicity” value was -0.151%. The value for `COCC1OC(OC(C)(C)C2CCC3(C)C=C(C4CCC5C4(C)CC(O)C4OC(C(C)(C)O)CCC45C)CCC3O2)C(NC(C)=O)C(O)C1O` (centres undefined) was 15.8% [at 25.3 µM]; that for `C=C1CCC2[C@](C)(CCC[C@]2(C)C(=O)O)[C@H]1CC/C(C)=C/C(=O)OC` (some centres undefined) was -0.128% [at 38.5 µM]. The value for `COC(=O)c1c(CC=C(C)C)c(OC2OC(CO)C(O)C(O)C2O)c2ccccc2c1OC1OC(CO)C(O)C(O)C1O` (centres undefined) was -4.87% [at 25.3 µM]; that for `O=C(Cc1ccccc1)OC[C@H]1O[C@H](O[C@H]2O[C@H](CO)[C@@H](O)[C@H](O)[C@H]2O)[C@H](O)[C@@H](O)[C@@H]1O` was 13.2% [at 25.3 µM]; that for `CC1=C2C[C@H]3OC(=O)[C@H](O)[C@@]4(O)[C@@H](C)[C@@H](O)[C@H](O)C([C@@]2(C)[C@H](O)[C@@H](O)C1)[C@@]34C` (some centres undefined) was 17% [at 38.5 µM]. For the molecule `CC1CC(=O)C2=C(O1)OC1(C)CCC3C(C)(C)C4OC4C(=O)C3(C)C1C2` (centres undefined), the “activity change, negative = cytotoxicity” value was -2.77% [at 38.5 µM]. The value for `COc1ccnc(CCc2nc3ncccc3[nH]2)c1` was 8.05%; that for `C/C(=C/CO)CC[C@H]1[C@]2(C)C[C@H](O)CC(C)(C)[C@H]2CC[C@]1(C)O` was 7.8% [at 38.5 µM]. For `COc1c2c(c(C)c3c1C(=O)OC3)OC1(C)CC(O)C34OC(O)(CCC3(C)C1C2)OC4(C)C` (centres undefined), the “activity change, negative = cytotoxicity” value is 2.32% [at 25.3 µM]. For `COC(=O)[C@]1(Cc2ccc(O)c(CC=C(C)C)c2)OC(=O)C(O)=C1c1ccc(O)cc1`, the “activity change, negative = cytotoxicity” value was 5.17% [at 25.3 µM].

As to `COc1cnc(-c2ccc(Cn3c(CC(C)(C)C(=O)O)c(SC(C)(C)C)c4cc(OC[C@@H]5Cc6ccccc6N5C(C)=O)ccc43)cc2)nc1`, the “activity change, negative = cytotoxicity” value was -4.16% [at 38.5 µM].

As to `CCC(C)C(=O)O[C@H]1C[C@](C)(O)[C@]23OC(C)(C)[C@H](C[C@H](OC(=O)c4ccccc4)[C@]2(COC(C)=O)[C@H]1OC(=O)C(C)CC)[C@H]3OC(C)=O` (some centres undefined), the “activity change, negative = cytotoxicity” value is 15.3% [at 25.3 µM]. With `CC1CC2(O)OC(=O)C3=C2C(CCC3)[C@@]12C[C@@H](c1ccoc1)OC2=O` (some centres undefined) the figure was 10.5% [at 38.5 µM]; with `COc1cc(C(C)=O)ccc1O[C@@H]1O[C@H](CO)[C@@H](O)[C@H](O)[C@H]1O`, -4.23% [at 38.5 µM]. The value for `COC(=O)C1=COC(OC2OC(CO)C(O)C(O)C2O)C2C(C)C(OC(C)=O)C(OC(=O)c3ccccc3)C12` (centres undefined) was -1.07% [at 25.3 µM]; that for `COc1ccnc2[nH]cc(C(=O)C(=O)N3CCN(C(=O)c4ccccc4)CC3C)c12` (centres undefined) was -6.33%. Consider `C[C@@H]1O[C@@H](O[C@H]2[C@H](O)[C@@H](O)[C@H](OC[C@H]3O[C@@H](OC(=O)[C@]45CCC(C)(C)C[C@H]4C4=CCC6[C@@]7(C)C[C@@H](O)[C@H](O)[C@@](C)(CO)C7[C@H](O)C[C@@]6(C)[C@]4(C)CC5)[C@H](O)[C@@H](O)[C@@H]3O)O[C@@H]2CO)[C@H](O)[C@H](O)[C@H]1O` (some centres undefined), for which the activity change, negative = cytotoxicity was -8.06% [at 11.6 µM]. The value for `O=C(CC1CC(c2ccc(F)cc2F)=NO1)N1CCOCC1` (centres undefined) was 4.12%; that for `COC(=O)C1=CO[C@@H](O[C@@H]2O[C@H](CO)[C@@H](O)[C@H](O)[C@H]2O)[C@@H]2[C@@H](C(=O)O)CC[C@H]12` was -22.5% [at 25.3 µM]; that for `C[C@@H]1O[C@@H](OC2C(CO)OC(OCC3OC(OC(=O)[C@]45CCC(C)(C)CC4C4=CCC6[C@@]7(C)CC[C@@H](O)[C@](C)(C(=O)O)C7CC[C@@]6(C)[C@]4(C)CC5)C(O)C(O)C3O)C(O)C2O)[C@H](O)[C@H](O)[C@H]1O` (some centres undefined) was 16.7% [at 11.6 µM]. On to `OC[C@H]1O[C@@H](OC[C@H]2O[C@@H](OCc3ccccc3)[C@H](O)[C@@H](O)[C@@H]2O)[C@H](O)[C@@H](O)[C@@H]1O`, for which the “activity change, negative = cytotoxicity” value was 16.3% [at 25.3 µM]. The value for `COC1OC(O)C2(CCC3(O2)C(C)CC2OC(=O)C4(C)CCCC3(C)C24)C1O` (centres undefined) was 12.9% [at 38.5 µM]; that for `C=C1C(OC(C)=O)C(=O)C2C(C)(C)C(O)CCC2(C)C1CC(OC(C)=O)/C(C)=C/COC(C)=O` (centres undefined) was -5.66% [at 25.3 µM].

As for `C/C(=C\CO)CC/C=C(\C)C(=O)O[C@@H]1O[C@H](CO)[C@@H](O)[C@H](O)[C@H]1O`, the “activity change, negative = cytotoxicity” value is -1.23% [at 38.5 µM].

Turning to `CC(=O)c1c(C)cccc1O[C@@H]1O[C@H](CO)[C@@H](O)[C@H](O)[C@H]1O`, the “activity change, negative = cytotoxicity” value is 12% [at 38.5 µM].

Regarding `CC(=O)O[C@@H]1C=C2[C@H](CC[C@@]3(C)[C@@]2(O)CC[C@H]2Cc4c([nH]c5ccccc45)[C@@]23C)O[C@@H]1C(C)(C)O`, the “activity change, negative = cytotoxicity” value was 6.4% [at 25.3 µM]. As to `C=CC1(C)CC=C2C(CCC3C(C)(C(=O)O)CCCC23C)C1` (centres undefined), the “activity change, negative = cytotoxicity” value is 12.1%. As for `CC(C)c1ccc2c(c1)C(=O)CC1C(C)(C(=O)O)CCCC21C` (centres undefined), the “activity change, negative = cytotoxicity” value was 5.35% [at 38.5 µM]. The value for `CC(C)CC(=O)O[C@@H]1O[C@H](CO)[C@@H](O[C@H]2O[C@H](C)[C@@H](N[C@H]3C=C(CO)[C@@H](O[C@H]4O[C@H](CO)[C@@H](O[C@H]5O[C@H](CO)[C@@H](O[C@H]6O[C@H](CO)[C@@H](O)[C@H](O)[C@H]6O)[C@H](O)[C@H]5O)[C@H](O)[C@H]4O)[C@H](O)[C@H]3O)[C@H](O)[C@H]2O)[C@H](O)[C@H]1O` was 1.97% [at 11.6 µM].

(Values after PubChem BioAssay (NCATS).)
